Test [1] deals with rat Somatostatin Receptor (SST), Sstr1 (gene 25033) (UniProt P28646). The test is described as follows: NVS_GPCR_rSST: NovaScreen (NVS) G Protein-Coupled Receptor Assay for rat Somatostatin Receptor (SST) (AID 2283314). In short, it runs like this: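 Single-concentration duplicate screen (25 uM), then concentration-response up to 50 uM for chemicals passing a threshold such as 30% inhibition. Membranes came from rat forebrain. Binding was measured 1 h post-dose by filter radiodetection and scintillation, relative to DMSO.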
rat Somatostatin Receptor (SST), Sstr1 (gene 25033), sequence (P28646 whole entry, looked up): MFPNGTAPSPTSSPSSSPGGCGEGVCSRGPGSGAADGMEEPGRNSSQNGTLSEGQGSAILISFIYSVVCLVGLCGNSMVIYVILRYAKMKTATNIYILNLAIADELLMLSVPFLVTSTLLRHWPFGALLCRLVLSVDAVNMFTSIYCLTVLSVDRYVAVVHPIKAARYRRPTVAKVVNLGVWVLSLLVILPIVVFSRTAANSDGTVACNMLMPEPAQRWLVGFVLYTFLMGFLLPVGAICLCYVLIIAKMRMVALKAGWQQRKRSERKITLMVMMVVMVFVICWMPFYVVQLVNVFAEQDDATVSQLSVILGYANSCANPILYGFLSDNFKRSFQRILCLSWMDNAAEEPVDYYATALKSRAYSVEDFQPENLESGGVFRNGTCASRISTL

The target in test [2] is Voltage-dependent N-type calcium channel subunit alpha-1B (Rattus norvegicus) (UniProt Q02294). The test is described as follows: NVS_IC_rCaChN: NovaScreen (NVS) Ion Channel Assay for rat Calcium Channel, Type N (CaChN) (AID 2283317).
Test [3] has as its target rat Neurokinin-1 Receptor (NK1), Tacr1 (gene 24807) (UniProt P14600). Put plainly: NVS_GPCR_rNK1: NovaScreen (NVS) G Protein-Coupled Receptor Assay for rat Neurokinin-1 Receptor (NK1) (AID 2283309). In short, it runs like this:
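Competitive radioligand binding to NK1 in rat submaxillary membranes, 1 h incubation, filtration and scintillation read-out. Compounds first screened at 25 uM in duplicate, then concentration-response for actives; signal loss relative to DMSO.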

Test [4] addresses rat Opioid Receptor, Non-selective Sodium (Na+) Binding, Oprm1 (gene 25601) (UniProt P33535). The test is described as follows: NVS_GPCR_rOpiate_NonSelectiveNa: NovaScreen (NVS) G Protein-Coupled Receptor Assay for rat Opioid Receptor, Non-selective Sodium (Na+) Binding (AID 2283311). In short, it runs like this:
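Filtration radioligand binding on rat forebrain membrane preparations, read 1.5 h after dosing. Single-concentration 25 µM primary screen in duplicate, followed by singleton concentration series to 50 µM max for actives; DMSO baseline.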

Test [5] deals with rat Neonicotinoid receptor (NNR), Chrna7 (gene 25302) (UniProt Q05941). Put plainly: NVS_LGIC_rNNR_BungSens: NovaScreen (NVS) Ligand-Gated Ion Channel Assay for rat Neonicotinoid receptor (NNR) (AID 2283315). In short, it runs like this: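 Rat cortical membrane preparation incubated 2.5 h with tritiated or iodinated radioligand and test chemical. Bound radioactivity was filtered and counted by scintillation, and displacement was analysed against DMSO.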
rat Neonicotinoid receptor (NNR), Chrna7 (gene 25302), sequence (Q05941 whole entry, looked up): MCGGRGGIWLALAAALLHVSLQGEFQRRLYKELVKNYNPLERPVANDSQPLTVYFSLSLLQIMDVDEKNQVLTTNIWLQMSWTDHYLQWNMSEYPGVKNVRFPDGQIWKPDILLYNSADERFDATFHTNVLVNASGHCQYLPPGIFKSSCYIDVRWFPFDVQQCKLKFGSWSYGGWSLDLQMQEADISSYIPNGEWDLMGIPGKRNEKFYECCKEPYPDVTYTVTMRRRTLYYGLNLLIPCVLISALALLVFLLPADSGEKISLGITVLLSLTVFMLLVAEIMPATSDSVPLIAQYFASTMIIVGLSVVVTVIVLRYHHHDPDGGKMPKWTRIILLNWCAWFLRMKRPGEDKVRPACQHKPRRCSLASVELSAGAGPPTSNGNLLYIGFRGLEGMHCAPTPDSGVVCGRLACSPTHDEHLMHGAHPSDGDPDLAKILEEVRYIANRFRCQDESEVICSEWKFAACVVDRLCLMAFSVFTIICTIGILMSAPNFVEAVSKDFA

For test [6], the target named is rat Neurotensin Receptor (NTS), Ntsr1 (gene 366274) (UniProt P20789). The test is described as follows: NVS_GPCR_rNTS: NovaScreen (NVS) G Protein-Coupled Receptor Assay for rat Neurotensin Receptor (NTS) (AID 2283308). In short, it runs like this: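 Single-point duplicates at 25 uM, then concentration series to 50 uM max for hits, measured radioligand displacement on rat forebrain membrane preparations. Bound label counted by filtration scintillation at 1 h; signal loss relative to DMSO fitted.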
rat Neurotensin Receptor (NTS), Ntsr1 (gene 366274), sequence (P20789 whole entry, looked up): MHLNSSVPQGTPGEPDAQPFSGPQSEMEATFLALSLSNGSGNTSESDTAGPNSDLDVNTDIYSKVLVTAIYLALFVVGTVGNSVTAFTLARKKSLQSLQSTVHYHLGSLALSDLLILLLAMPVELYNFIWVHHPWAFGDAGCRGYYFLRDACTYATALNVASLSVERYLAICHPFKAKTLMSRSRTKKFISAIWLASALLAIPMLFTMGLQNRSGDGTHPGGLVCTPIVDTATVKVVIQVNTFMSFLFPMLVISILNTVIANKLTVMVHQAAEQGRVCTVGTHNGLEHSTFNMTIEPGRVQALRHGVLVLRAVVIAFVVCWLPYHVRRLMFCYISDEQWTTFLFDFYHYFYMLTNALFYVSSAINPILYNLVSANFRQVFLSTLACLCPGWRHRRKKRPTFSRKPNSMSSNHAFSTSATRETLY

Test [7] has as its target rat Opioid Receptor, Non-selective Binding, Oprm1 (gene 25601) (UniProt P33535). Put plainly: NVS_GPCR_rOpiate_NonSelective: NovaScreen (NVS) G Protein-Coupled Receptor Assay for rat Opioid Receptor, Non-selective Binding (AID 2283318). In short, it runs like this:
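Filter-based radioligand displacement using rat forebrain membrane preparations, measured 1.5 h post-dosing. Single-concentration duplicate screen at 25 uM, follow-up in concentration series; activity taken as signal loss relative to DMSO.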

For test [8], the target named is rat Neurokinin-3 Receptor (NK3), Tacr3 (gene 24808) (UniProt P16177). The test is described as follows: NVS_GPCR_rNK3: NovaScreen (NVS) G Protein-Coupled Receptor Assay for rat Neurokinin-3 Receptor (NK3) (AID 2283310). How it is done:
NVS_GPCR_rNK3 is a biochemical, single-readout assay that uses extracted gene-proteins from Rat cortical membranes in a tissue-based cell-free assay. Measurements were taken 2 hours after chemical dosing in a 48-well plate.NVS_GPCR_rNK3 is one of one assay component(s) measured or calculated from the NVS_GPCR_rNK3 assay. It is designed to make measurements of radioligand binding, a form of binding reporter, as detected with scintillation counting signals by Filter-based radiodetection technology.Data from the assay component NVS_GPCR_rNK3 was analyzed into 1 assay endpoint. This assay endpoint, NVS_GPCR_rNK3, was analyzed in the positive analysis fitting direction relative to DMSO as the negative control and baseline of activity. Using a type of binding reporter, loss-of-signal activity can be used to understand changes in the binding as they relate to the gene Tacr3. Furthermore, this assay endpoint can be referred to as a primary readout, because the performed assay has only produced 1 assay endpoint. To generalize the intended target to other relatable targets, this assay endpoint is annotated to the gpcr intended target family, where the subfamily is rhodopsin-like receptor.
Binding assays used specific radioligands (tritiated, iodinated) with non-radioactive competitive displacement ligands in agonist or antagonist protocols (as indicated) and various reference compounds and inhibitors to titrate specific binding to receptors and transporters. Most enzyme assays (CYPs, kinases, phosphatases, proteases, HDACs) used recombinant protein and specific substrates (fluorescence mostly, some colorimetric and radioactive) and inhibitors, followed by a biochemical separation of substrate and product. All assays for the biochemical HTS were initially run in duplicate at a single concentration (10 uM for CYP450 assays and 25 uM for all others). […]

SMILES strings stand for the structures. Results filed as inconclusive are left out. Calls of active or inactive are those of the source. How the source made its calls: active means hit-call score of the fitted dose curve at least 0.9, where 1 is the maximum; inconclusive means response in the unintended direction; inactive means score below 0.9.

rat Neurokinin-1 Receptor (NK1), Tacr1 (gene 24807), sequence (P14600 whole entry, looked up): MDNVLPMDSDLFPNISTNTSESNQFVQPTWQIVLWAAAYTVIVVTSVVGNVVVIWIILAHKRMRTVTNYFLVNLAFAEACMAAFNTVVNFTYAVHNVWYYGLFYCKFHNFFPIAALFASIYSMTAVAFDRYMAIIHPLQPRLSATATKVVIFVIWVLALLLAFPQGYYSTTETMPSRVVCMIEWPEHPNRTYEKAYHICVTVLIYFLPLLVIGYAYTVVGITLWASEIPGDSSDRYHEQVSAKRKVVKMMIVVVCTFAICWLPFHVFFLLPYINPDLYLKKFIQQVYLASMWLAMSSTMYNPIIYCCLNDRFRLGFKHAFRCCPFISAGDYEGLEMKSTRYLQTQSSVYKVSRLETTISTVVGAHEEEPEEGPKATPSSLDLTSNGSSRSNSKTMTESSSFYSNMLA
rat Opioid Receptor, Non-selective Binding, Oprm1 (gene 25601), sequence (P33535 whole entry, looked up): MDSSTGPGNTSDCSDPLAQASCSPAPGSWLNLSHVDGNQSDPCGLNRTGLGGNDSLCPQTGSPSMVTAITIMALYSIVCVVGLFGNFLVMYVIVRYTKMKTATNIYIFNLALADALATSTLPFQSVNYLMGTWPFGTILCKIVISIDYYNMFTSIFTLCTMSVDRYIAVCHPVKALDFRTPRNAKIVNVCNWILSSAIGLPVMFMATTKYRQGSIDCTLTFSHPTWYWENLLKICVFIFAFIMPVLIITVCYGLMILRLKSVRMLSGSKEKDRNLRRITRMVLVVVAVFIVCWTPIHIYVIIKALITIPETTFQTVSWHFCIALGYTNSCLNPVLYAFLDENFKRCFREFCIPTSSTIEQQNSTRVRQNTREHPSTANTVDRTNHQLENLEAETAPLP
rat Opioid Receptor, Non-selective Sodium (Na+) Binding, Oprm1 (gene 25601), sequence (P33535 whole entry, looked up): as above
rat Neurokinin-3 Receptor (NK3), Tacr3 (gene 24808), sequence (P16177 whole entry, looked up): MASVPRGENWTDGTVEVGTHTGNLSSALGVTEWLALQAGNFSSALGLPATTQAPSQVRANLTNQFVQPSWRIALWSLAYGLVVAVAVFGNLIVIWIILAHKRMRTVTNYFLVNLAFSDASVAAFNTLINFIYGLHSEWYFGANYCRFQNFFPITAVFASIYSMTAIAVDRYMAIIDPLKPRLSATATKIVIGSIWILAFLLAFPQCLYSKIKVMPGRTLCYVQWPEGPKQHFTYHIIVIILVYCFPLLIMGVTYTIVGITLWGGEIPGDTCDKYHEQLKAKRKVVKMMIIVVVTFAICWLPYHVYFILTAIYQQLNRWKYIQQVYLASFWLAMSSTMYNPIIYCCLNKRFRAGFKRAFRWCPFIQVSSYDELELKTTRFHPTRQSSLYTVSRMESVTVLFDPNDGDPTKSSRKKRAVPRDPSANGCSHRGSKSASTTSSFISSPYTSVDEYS

For `CN(C)C(=S)SSC(=S)N(C)C`, in test [1], the molecule was classed as inactive.

Take `CCNc1nc(Cl)nc(NCC)n1`: the result in test [2] was inactive.

Regarding `C=CCC1=C(C)[C@@H](OC(=O)[C@@H]2[C@@H](C=C(C)C)C2(C)C)CC1=O`, in test [3], the AC50 – broadly, the midpoint of the concentration-response curve, whichever way the signal moves – was 39.1 µM (active).

`COC(=O)C=C(C)OP(=O)(OC)OC`: the molecule was called inactive in test [4].

On to `N#CC(CCc1ccc(Cl)cc1)(Cn1cncn1)c1ccccc1` (configuration not stated), for which the call in test [5] was inactive.

As to `Cc1c(F)c(F)c(COC(=O)C2C(/C=C(\Cl)C(F)(F)F)C2(C)C)c(F)c1F` (configuration not stated), in test [6], the result was inactive.

Take `CCOP(=S)(OCC)SCn1c(=O)oc2cc(Cl)ccc21`: the outcome in test [5] was inactive.

Consider `COP(=S)(OC)Oc1nc(Cl)c(Cl)cc1Cl`, for which the outcome in test [4] and in test [1] was inactive.

On to `O=C(Nc1ccccc1)Nc1ccnc(Cl)c1`, for which, in test [7], the AC50 is 32.3 µM (active).

For the molecule `CS/C(C)=N/OC(=O)N(C)SN(C)C(=O)O/N=C(\C)SC`, the AC50 in test [8] was 2.97 µM (active); in test [1] it was 17.2 µM (active). Also, the result in test [7] was inactive.

`COc1ccc(C(c2ccc(OC)cc2)C(Cl)(Cl)Cl)cc1`: the call in test [3] and in test [7] was inactive.

Take `CNC(=S)S`: the result in test [6] and in test [8] was inactive.

Consider `COc1nc(C)nc(NC(=O)NS(=O)(=O)c2ccccc2CCC(F)(F)F)n1`, for which the outcome in test [3] and in test [4] was inactive.

In the case of `COc1nc(C)nc(NC(=O)NS(=O)(=O)c2ccccc2Cl)n1`, the molecule was classed as inactive in test [6].

Consider `COC(=O)C(C)Oc1ccc(Oc2ccc(Cl)cc2Cl)cc1` (configuration not stated), for which the molecule was classed as inactive in test [6] and in test [3].

Regarding `CC1COC(Cn2cncn2)(c2ccc(Oc3ccc(Cl)cc3)cc2Cl)O1` (configuration not stated), in test [3], the call was inactive.

For `CCCC1COC(Cn2cncn2)(c2ccc(Cl)cc2Cl)O1` (configuration not stated), the figures for the AC50 in test [4] and in test [7] were 25 µM (active) and 10.1 µM (active), respectively.

In the case of `C#CCOS(=O)OC1CCCCC1Oc1ccc(C(C)(C)C)cc1` (configuration not stated), in test [7], the molecule was classed as inactive.

For the molecule `CCNc1nc(Cl)nc(NC(C)C)n1`, in test [6], the molecule was classed as inactive.

Source of the values: PubChem BioAssay (EPA / NIEHS).
